Test results: article PMC13494018; call rule not given here

B1: d4r2_design_ppi_378_dldesign_0_cycle0_af2pred (protein)
chain: MEEERQKKAEEELKKAKEAVEEGIKYAKEGNIMEANAKLSEARVHAEKAKKLDPETGKEIEKLVEEARKKIKEIAEK
B2: d4r3_design_ppi_43_dldesign_0_cycle1_af2pred (protein)
chain: SLIEEMKKELEELVKKAEAASPAEAPWYAQEARSYGKYYSEKVEKEGNPEEAKKAKEIAEKLSEEARKIAEKKR
B3: d4r2_design_ppi_407_dldesign_0_cycle1_af2pred (protein)
chain: SEEAKIKAKQYTSSLFTKAYLKASPETAPKIEEALEKAFEAIDKSFDEAIAVMKELAELPEAKEEAEKAEKFVAEQKK
B4: d4r3_design_ppi_53_dldesign_0_cycle1_af2pred (protein)
chain: MDPEVTKKKEAEVEAAGDVKLEGIKYLEEAKKLAKEDKEKGRKLLEEAAKEFKERAKEYEKEGKKIAARYAKEEAKKLEELAKEL
B5: d4r3_design_ppi_225_dldesign_0_cycle1_af2pred (protein)
chain: AADAALAAAAAEELAKARSLATEALLYAKKGKVEEAKKLLEEAEKALKKAEELAAAASPEVQARAKKAIEGVKKKIEEAKKAIKEK
B6: d4r2_design_ppi_190_dldesign_0_cycle1_af2pred (protein)
chain: MEVEKTAKEAVEAVKAKSPKAAPKMEEAKKAAIEAAKLGKKEEALELLTKAKKAAEAGNVAEAIAYANEAIWLGEKLKK
B7: d4r2_design_ppi_295_dldesign_0_cycle1_af2pred (protein)
chain: MAEEAAKAVKNRAERLAKEFPEAAPVMKAVAEEAKKKLEEAKGKSPTEIANVAQDYQAEATAKYAEVKRETEKKLAA
B8: d4r2_design_ppi_460_dldesign_0_cycle0_af2pred (protein)
chain: EELKKLTEEALKKAEEAEKKAKELIKEGKTTPLVKKALEAAEKAEAASISPERALEYAKKAEELYKKAIEEIK
B9: d4r2_design_ppi_271_dldesign_0_cycle0_af2pred (protein)
chain: MTKEELEKLKKEVEEAEKLAQEVLKIDKESGEEILKLVTKAKGYAEFAEDALELGSQKAAESFAKKAKEYVKKAEKLAKETLAKAA
B10: d4r2_design_ppi_335_dldesign_0_cycle0_af2pred (protein)
chain: SKVTEDQDKIIELSNKAVEKAEKALEAAKKDKEEAKKYLEEAEKLVEEAEKLAKESGSKAGRAIARNTKEYLEKKKKEIEELL
B11: d4r2_design_ppi_419_dldesign_0_cycle0_af2pred (protein)
chain: DEEKEELKKKIEEAKKKVEEAKKLAEKTSEEVKKLTKEAETEIALAEGYLDNGAAIELAKKKAEEGLKLADEALKLAEKILKEKE
B12: d4r3_design_ppi_32_dldesign_0_cycle1_af2pred (protein)
chain: AEEKAKEAKELAEKAKKTAKEAKELGDEEAAKLAEEGAKDAEEASKIFESGASPAEQADAMAKYRSGKAYNDLAEKRIKEKKK
B13: d4r2_design_ppi_226_dldesign_0_cycle1_af2pred (protein)
chain: MELEKKAKEVAKEAKEKAEEAEKAAEEILKKKKAIKEAGTLYSASERFKQVAEAAELDPSKAEEGRKVMERLKERAEKAVKEAE
B14: d4r3_design_ppi_107_dldesign_0_cycle1_af2pred (protein)
chain: SAAAKEAAEKQEGRFEADLYEVKAKNAAEKYKDDKKKQAEVLEKIAEEAKKKAKEASPVIAKGYKEGAKVAEKLAKEAKKEA
B15: d4r2_design_ppi_363_dldesign_0_cycle1_af2pred (protein)
chain: GLAEAEKKQKELEEKSTKEYIEKVIKESKKKAKELKKKGEEAKKYAEKIEAEVEKAEKATLDEAIEYTSKARKLVEEAEKKL
B16: d4r2_design_ppi_432_dldesign_0_cycle0_af2pred (protein)
chain: AEEELKEAERKAKEVAKLAMEDPEAGAKEAEKMSEGSAEALEALAKELKKAAKEAEKEDKEKAEKIKKIYNKAAAAALRAEALADNAA
B17: d4r2_design_ppi_327_dldesign_0_cycle1_af2pred (protein)
chain: DETVIQAKATIESAKERAEHIKKAIKEKPKTKEELKKAKKILEELEKKAEEAYKKAGEAVKEEYEKAKKAIKEAKKEAEKNLK
B18: d4r2_design_ppi_432_dldesign_0_cycle1_af2pred (protein)
chain: EEEEKKKAEEEAKKVAELALKDPEAGAKAAKEMLPWSAEGLEALAKALAEAAKKAAKEDPEKAEKIKKVYNDAASAALRAEAKEERKA
B19: d4r2_design_ppi_363_dldesign_0_cycle0_af2pred (protein)
chain: SLEEAKKSQEELQKKSTEKWLETQIKEAEKKAKEFKSLGEEAKKKAEEILKEVEKAKASTPEEGLEHAAKAAKIIEEAEKKL
B20: d4r3_design_ppi_139_dldesign_0_cycle1_af2pred (protein)
chain: SMMDEVAKKREKKLIEESTAAAKAALAEAKAIAAGADTPENRAARAAAAEKAIANARIAGGALGKEEGEKLVSEVEAAVKA
B21: d4r2_design_ppi_171_dldesign_0_cycle1_af2pred (protein)
chain: ANEAEAEKYYAEGEQKMILGDTAYEMGKKKGPIFYKIAAEEYKEAAELYKEAAKLASPEKAKEYKEKAKEAEEKSKEAKKKGEE
B22: d4r3_design_ppi_205_dldesign_0_cycle0_af2pred (protein)
chain: SKEEKVKEYLEKAKEALEKMKETAADATAMNANYTEAKYYADKAAKESEEFKEEAEKLKEEAKKAYKEAAAKYAAAKAAAA
B23: d4r3_design_ppi_225_dldesign_0_cycle0_af2pred (protein)
chain: AEDAALAKQAAAKLAEARQKANEALQYAKNGNVEEAKKSLEEAKAALAEAKALAAKASPETQAKAQKALDGVEKRIAEAEKAIKEK
B24: d4r2_design_ppi_319_dldesign_0_cycle0_af2pred (protein)
chain: EEEEKESERLAEEARRAAEEARRRIREAAERSAEAAREALEEARRRMEELIKEAKKHKKAYAVAAGEAERVLHFGEAALARREAAE
B25: d4r2_design_ppi_159_dldesign_0_cycle1_af2pred (protein)
chain: ELEEEAKKAKEVAEKLKKFNLESRLEADEIEAKSKAALREGKENNEEAKKEGLKKVKEQLKKAEELLKKL
B26: d4r3_design_ppi_206_dldesign_0_cycle1_af2pred (protein)
chain: SPEERELAARAQEEAALAKGMKIVVKNNPKSEKAIKDAEETAKEALEAAERIEKLENPTPEAKAAAERARKEAEELLKEVKKAK
B27: d4r3_design_ppi_205_dldesign_0_cycle1_af2pred (protein)
chain: DLDAKAQALLDQAKEALAQMQATAADTVAYLSQATDAKYYARKAAKLDPKFKPQADALIAQLDAALAAAKAAYQAAKAAAA
B28: d4r3_design_ppi_187_dldesign_0_cycle1_af2pred (protein)
chain: SEEKEEGEIYVKHAKLAIEAGKEEKEAGDYKSAIALAKTAIKEAKRAIENPDEEAKKKGKEKLKEAEKALEEIEKALKEAEEK
B29: d4r3_design_ppi_39_dldesign_0_cycle0_af2pred (protein)
chain: DYEKKLKEEMEKYKKEAEKAAADPGAMYQKVLEGKAAADGIVNIAKEEAEEKGDEELKKKAEEAKKKAEEAIKEMKAKADAAAAA
B30: d4r2_design_ppi_339_dldesign_0_cycle1_af2pred (protein)
chain: GESTEKAKKIYEEIKKKAEEYKKKAKEAAELLVEKGEEGGKKLKEIEEEAAKELPEVSFQVKAYINTLKEEAEKRRKEKEA
B31: d4r2_design_ppi_310_dldesign_0_cycle1_af2pred (protein)
chain: AVEKALKIIEETEKEAKEAFEKNPETGLAIAKATYRTAEHLGSKLNKEDAEKLKKKGKEYLEEFEKRYKEKKKELEE
B32: d4r2_design_ppi_327_dldesign_0_cycle0_af2pred (protein)
chain: SQEVIQAKGKIQAAKEQAEAMKEAIEKKPKSPEELERALERLKRLEEEAKEAAKKAGEEVKEEYEEAKKAIEEAKKAAEENRK
B33: d4r2_design_ppi_477_dldesign_0_cycle0_af2pred (protein)
chain: EEEKKEKLKKERHELASELARLASLADALGDKELAEKAEKAMELLALDPEKGKEAAKEVKEAAKKRLAAAKAAAA
B34: d4r2_design_ppi_226_dldesign_0_cycle0_af2pred (protein)
chain: SELEEEAKKVAEEARELAKEAEEAAEKILKEKNNLKEAGTLYAQSAQAKQAAEAVELNPEKAEEARERLKKAKERMKEAVKKAE
B35: d4r2_design_ppi_335_dldesign_0_cycle1_af2pred (protein)
chain: GAVTEALDKVLELSEKAIELAEKALKAAKEDKEEAKKYLEKAREKVKEAEKLAKESGSKAGKSIARNTKEYVEKKEKEIKEII
B36: d4r2_design_ppi_407_dldesign_0_cycle0_af2pred (protein)
chain: MEEKKNKAKQFAFSEFMKAAAAAPPELRPKIEEAMDKTLEALDESFDKAIKVAEEVAKLPIAKKYAEKAKKFIEEQKK
B37: d4r3_design_ppi_27_dldesign_0_cycle1_af2pred (protein)
chain: AEEKAKRMEKKAKEIAEEAKELKKNAPKLDPEEAEKKARLLLGRAEGLLEQAKFGGLPEKVEKAAKEAVKAAKEALKVAKELKEK
B38: d4r3_design_ppi_140_dldesign_0_cycle0_af2pred (protein)
chain: ATEEQKLKAEAAALGGLYVFSPEGGKRRLERIKEELEEEAERYKEENPEKGPEYEKELREKFETLKELMEKEAAEIKA

biological target: VTCN1, Q7Z7D3
Sequence (Q7Z7D3 whole entry): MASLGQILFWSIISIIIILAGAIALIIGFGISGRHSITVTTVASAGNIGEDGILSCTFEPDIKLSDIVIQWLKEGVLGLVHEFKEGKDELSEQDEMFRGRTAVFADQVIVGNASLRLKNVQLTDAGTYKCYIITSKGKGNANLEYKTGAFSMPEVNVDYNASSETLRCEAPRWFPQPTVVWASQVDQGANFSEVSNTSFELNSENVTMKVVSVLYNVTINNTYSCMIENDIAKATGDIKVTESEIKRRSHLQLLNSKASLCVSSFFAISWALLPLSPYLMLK

Binding in a display sort, inactive:
B1 not found
B2 not found
B3 not found
B4 not found
B5 not found
B6 not found
B7 not found
B8 not found
B9 not found
B10 not found
B11 not found
B12 not found
B13 not found
B14 not found
B15 not found
B16 not found
B17 not found
B18 not found
B19 not found
B20 not found
B21 not found
B22 not found
B23 not found
B24 not found
B25 not found
B26 not found
B27 not found
B28 not found
B29 not found
B30 not found
B31 not found
B32 not found
B33 not found
B34 not found
B35 not found
B36 not found
B37 not found
B38 not found
